Records with an inconclusive call do not appear. The source made the active and inactive calls. Unless noted, calls come from the whole dose curve; as a rule, active = well fitted curve in the direction sought with a large enough effect in the repeat runs; inconclusive = weak or mixed curves; inactive = no such curve, though single readings can be large; an effect the other way counts as inactive or inconclusive.
Experiments:
[1] = A CellTox Green Cytotoxicity Assay to monitor cytotoxicity in HepG2 cells - 8 hour (AID 1224890); note: nearly all actives have a fitted effect of over 45% in size
In short: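 Cells and non-lytic dye reagent are dispensed together (600 HepG2 cells/well) and incubated 5 h before DMSO compound transfer. Kinetic fluorescence is then recorded in the same wells during 40 h at 37 C.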

[2] = qHTS assay to identify small molecule antagonists of the estrogen receptor alpha (ER-alpha) signaling pathway using the BG1 cell line in the presence of 0.1 nM 17-beta-estradiol - cell viability counter screen (AID 1259241); note: nearly all actives have a fitted effect of over 40% in size
In short: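 Following 5 days in phenol red-free medium with charcoal-stripped serum, VM7Luc4E2 cells received test compounds alongside 0.1 nM 17beta-estradiol (final) at 37C for 22 hr. Live cells were then quantified via protease-substrate fluorescence.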

[3] = qHTS assay to identify small molecule antagonists of the androgen receptor (AR) signaling pathway using the MDA cell line in the presence of 0.5 nM R1881 - cell viability counter screen (AID 1259242); note: nearly all actives have a fitted effect of over 45% in size
In short: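 Steps: plate MDA-kb2 cells, rest 5 hr at 37C without CO2; pin in compounds in DMSO; add R1881 to 0.5 nM final; incubate 16 hr; add CellTiter-Fluor, 30 min; read fluorescence.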

[4] = target: Androgen receptor (Homo sapiens) (UniProt P10275); assay: qHTS assay to identify small molecule antagonists of the androgen receptor (AR) signaling pathway using the MDA cell line in the presence of 0.5 nM R1881 (AID 1259243); note: nearly all actives have a fitted effect of over 50% in size
Chain of Androgen receptor (Homo sapiens) (P10275 whole entry, looked up): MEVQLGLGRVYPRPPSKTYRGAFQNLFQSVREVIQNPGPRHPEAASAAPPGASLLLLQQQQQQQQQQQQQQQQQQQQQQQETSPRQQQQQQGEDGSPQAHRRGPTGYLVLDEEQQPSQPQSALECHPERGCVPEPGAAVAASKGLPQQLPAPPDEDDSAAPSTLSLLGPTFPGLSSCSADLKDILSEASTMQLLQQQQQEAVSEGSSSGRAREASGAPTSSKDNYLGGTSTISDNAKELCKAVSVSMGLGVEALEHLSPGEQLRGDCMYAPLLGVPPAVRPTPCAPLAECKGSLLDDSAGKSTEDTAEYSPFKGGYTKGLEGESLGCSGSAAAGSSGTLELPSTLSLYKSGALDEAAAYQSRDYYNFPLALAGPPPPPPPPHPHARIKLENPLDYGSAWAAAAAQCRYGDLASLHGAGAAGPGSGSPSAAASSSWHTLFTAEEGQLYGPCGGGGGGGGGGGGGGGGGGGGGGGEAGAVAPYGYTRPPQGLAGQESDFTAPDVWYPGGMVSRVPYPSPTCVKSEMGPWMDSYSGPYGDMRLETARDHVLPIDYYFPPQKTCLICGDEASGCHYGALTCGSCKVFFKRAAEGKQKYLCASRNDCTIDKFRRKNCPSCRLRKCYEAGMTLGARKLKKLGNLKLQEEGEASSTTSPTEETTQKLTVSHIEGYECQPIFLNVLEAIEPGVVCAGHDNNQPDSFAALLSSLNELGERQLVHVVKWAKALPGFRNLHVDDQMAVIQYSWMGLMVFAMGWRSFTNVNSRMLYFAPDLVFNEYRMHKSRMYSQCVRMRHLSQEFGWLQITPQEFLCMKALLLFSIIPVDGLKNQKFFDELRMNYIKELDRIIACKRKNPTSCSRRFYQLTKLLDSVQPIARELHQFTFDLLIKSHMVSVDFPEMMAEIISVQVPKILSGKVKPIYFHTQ
In short: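 Stably transfected MDA-kb2 cells express luciferase from an MMTV promoter bearing both AR and GR response elements. Compounds plus 0.5 nM R1881 (final) were incubated 16 hr at 37C without CO2, then luminescence measured.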

[5] = qHTS assay to identify small molecule phospholipidosis (PLD) inducers (AID 1259344; active = well fitted curve in the direction sought with a large enough effect; an effect the other way counts as inactive or inconclusive)
In short: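 Read-out is LipidTOX Red fluorescence (ex 595/em 615) imaged in HepG2 cells after 24 h compound exposure at 37 C, with Hoechst nuclear counterstain (ex 352/em 461) allowing per-cell normalisation.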

[6] = qHTS assay to identify small molecule HDAC inhibitors (AID 1259364); note: potency is the fitted concentration of half-maximal effect;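 note: wild-type HCT-116 cells with endogenous class I/II HDAC activity; nearly all actives have a fitted effect of over 45% in size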; for activity change, negative = inhibition: top concentration of the series differs between compounds
In short: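 Cells (HCT-116, wild type) are seeded at 1,500 per well, incubated overnight, treated with compound in DMSO for 2 hr, then developed with HDAC-Glo I/II reagent for 30 min at room temperature.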

[7] = qHTS assay to identify small molecule HDAC inhibitors - cell viability counter screen (AID 1259365); note: series mostly up to about 92 µM; nearly all actives have a fitted effect of over 50% in size
In short: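 HCT-116 wild-type, overnight attachment; 2hr drug exposure, 37C; CellTiter-Glo luminescent ATP readout after 30min RT.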

[8] = qHTS assay to identify small molecule agonists of the sonic hedgehog signaling (Shh) pathway - cell viability counter screen (AID 1259366); note: nearly all actives have a fitted effect of over 50% in size
In short: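 Compounds in DMSO were pin-transferred onto 3T3 Gli1-Luc cells that had settled 4hr; plates then stood 24hr at 37C and 5% CO2. One hour before the end, CellTiter-Fluor was added and fluorescence recorded.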

[9] = qHTS assay to identify small molecule antagonists of the sonic hedgehog signaling (Shh) pathway - cell viability counter screen (AID 1259367); note: nearly all actives have a fitted effect of over 55% in size
In short: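 Fluorescence read-out (CellTiter-Fluor, 1 hr at 37C) taken after 23 hr compound treatment of 3T3 Gli1-Luc cells stimulated with conditioned medium. Cells were seeded at 2,000 per well and pre-incubated 4 hr.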

[10] = target: Estrogen receptor (Homo sapiens) (UniProt P03372); assay: qHTS assay to identify small molecule antagonists of the estrogen receptor alpha (ER-alpha) signaling pathway using the BG1 cell line in the presence of 0.1 nM 17-beta-estradiol (AID 1259244); note: nearly all actives have a fitted effect of over 50% in size
Chain of Estrogen receptor (Homo sapiens) (P03372 whole entry, looked up): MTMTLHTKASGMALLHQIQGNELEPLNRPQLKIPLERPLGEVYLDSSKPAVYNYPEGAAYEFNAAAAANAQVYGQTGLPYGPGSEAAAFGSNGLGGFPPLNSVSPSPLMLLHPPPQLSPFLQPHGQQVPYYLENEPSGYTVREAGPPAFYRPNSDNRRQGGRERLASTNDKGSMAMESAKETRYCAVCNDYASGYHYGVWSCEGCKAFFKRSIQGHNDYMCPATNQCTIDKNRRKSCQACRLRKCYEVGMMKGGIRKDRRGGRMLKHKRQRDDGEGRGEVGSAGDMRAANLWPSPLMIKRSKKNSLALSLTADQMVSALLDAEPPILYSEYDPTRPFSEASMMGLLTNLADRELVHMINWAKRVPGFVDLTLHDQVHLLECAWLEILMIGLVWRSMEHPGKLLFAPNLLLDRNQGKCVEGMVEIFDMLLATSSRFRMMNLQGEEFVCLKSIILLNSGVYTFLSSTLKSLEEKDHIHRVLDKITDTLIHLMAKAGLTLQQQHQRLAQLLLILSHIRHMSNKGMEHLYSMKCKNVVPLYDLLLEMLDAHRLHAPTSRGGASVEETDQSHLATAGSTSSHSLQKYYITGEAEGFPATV
In short: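 Antagonist mode: compounds in DMSO are pinned onto VM7Luc4E2 reporter cells, 0.1 nM final 17beta-estradiol is added, and after 22 h at 37C luciferase luminescence is measured with ONE-Glo.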
% is set by controls: 0 for no effect and ±100 for the full control effect.

NS(=O)(=O)c1cc2c(cc1C(F)(F)F)NC(Cc1ccccc1)NS2(=O)=O (configuration not stated)
inactive: Potency [1] | outcome [2] | outcome [3] | Potency [4] | Potency [5] | Potency [6] | outcome [7] | Potency [8] | outcome [9]

OCc1ccccn1
inactive: Potency [1] | outcome [2] | outcome [3] | outcome [10] | Potency [5] | Potency [6] | outcome [7] | outcome [9]

COc1ccc(NC(C)=O)cc1
inactive: Potency [1] | outcome [2] | outcome [3] | Potency [4] | Potency [6] | outcome [7] | Potency [8] | outcome [9]

C1COCCO1
inactive: Potency [1] | outcome [2] | outcome [3] | Potency [4] | outcome [10] | Potency [6] | outcome [7] | Potency [8] | outcome [9]

Cc1cc(C)cc(OCC2CNC(=O)O2)c1 (configuration not stated)
inactive: Potency [1] | outcome [2] | outcome [3] | outcome [10] | Potency [5] | Potency [6] | outcome [7] | Potency [8] | outcome [9]

C1CCCCCCCCCCC1
inactive: cytotoxicity increase [1] -1.99% [at 15.8 µM] | activity change, negative = cytotoxicity [2] -5.47% [at 19 µM] | viability change, negative = cytotoxic [3] 10.4% [at 19 µM] | Potency [4] | activity change, negative = inhibition [10] -1.81% [at 19 µM] | activity change, negative = inhibition [6] 3.38% [at 19 µM] | activity change, negative = cytotoxicity [7] -1.94% [at 19 µM] | viability change, negative = cytotoxic [8] 0.953% [at 19 µM] | viability change, negative = cytotoxic [9] -0.0913% [at 19 µM]

CCOC(=O)Nc1ccc2c(c1)N(C(=O)CCN1CCOCC1)c1ccccc1S2
inactive: Potency [1] | outcome [2] | outcome [3] | Potency [4] | outcome [10] | Potency [5] | Potency [6] | outcome [7] | Potency [8] | outcome [9]

CC(C)c1ccc2oc3nc(N)c(C(=O)O)cc3c(=O)c2c1
inactive: Potency [1] | outcome [2] | outcome [3] | Potency [4] | outcome [10] | Potency [5] | outcome [7] | outcome [9]
active: Potency [6] 0.266 µM

CCCC(=O)O[C@]1(C(=O)CCl)[C@@H](C)C[C@H]2[C@@H]3CCC4=CC(=O)C=C[C@]4(C)[C@@]3(F)C(=O)C[C@@]21C
inactive: Potency [1] | outcome [2] | outcome [3] | Potency [4] | outcome [10] | Potency [5] | Potency [6] | outcome [7] | Potency [8] | outcome [9]

O=C(O)/C=C/c1ccc(/C=C/C(=O)O)cc1
active: Potency [6] 1.34 µM
inactive: Potency [1] | outcome [2] | outcome [3] | Potency [4] | outcome [7] | Potency [8] | outcome [9]

CC(=O)NC(Cc1ccccc1)C(=O)O (configuration not stated)
inactive: Potency [1] | outcome [2] | outcome [3] | outcome [10] | Potency [5] | Potency [6] | outcome [7] | Potency [8] | outcome [9]

COc1cc(CCC(C)=O)ccc1O
inactive: Potency [1] | outcome [2] | outcome [3] | Potency [4] | Potency [6] | outcome [7] | Potency [8] | outcome [9]

Cc1ncc(CSSCc2cnc(C)c(O)c2CO)c(CO)c1O
inactive: Potency [1] | outcome [2] | outcome [3] | Potency [4] | outcome [10] | Potency [5] | Potency [6] | Potency [8] | outcome [9]

O=C1C(CCS(=O)c2ccccc2)C(=O)N(c2ccccc2)N1c1ccccc1 (configuration not stated)
inactive: Potency [1] | outcome [2] | outcome [3] | outcome [10] | Potency [5] | Potency [6] | Potency [8] | outcome [9]

CC1=CC(C)C(C=O)C(C)C1 (configuration not stated)
inactive: Potency [1] | outcome [2] | outcome [3] | outcome [10] | Potency [6] | outcome [7] | Potency [8] | outcome [9]

CCCC(C)C(=O)O (configuration not stated)
inactive: Potency [1] | outcome [2] | outcome [3] | outcome [10] | Potency [6] | outcome [7] | Potency [8] | outcome [9]

c1ccc2cnncc2c1
inactive: Potency [1] | outcome [2] | outcome [3] | outcome [10] | Potency [6] | outcome [7] | Potency [8] | outcome [9]

Cc1ccc(Nc2ccc(O)c3c2C(=O)c2ccccc2C3=O)cc1
inactive: Potency [1] | outcome [2] | outcome [3] | outcome [10] | Potency [6] | outcome [7] | Potency [8] | outcome [9]

CCCCCCCCCCCCCCCCCC(=O)OCCCCCCCCCCCCCC(C)C
inactive: Potency [1] | outcome [2] | outcome [3] | outcome [10] | Potency [6] | outcome [7] | Potency [8] | outcome [9]

OCC(CO)(CO)COCC(CO)(CO)CO
inactive: Potency [1] | outcome [2] | outcome [3] | outcome [10] | Potency [6] | outcome [7] | Potency [8] | outcome [9]

C=CCOCC(O)CS(=O)(=O)O (configuration not stated)
inactive: Potency [1] | outcome [2] | outcome [3] | outcome [10] | Potency [6] | outcome [7] | Potency [8] | outcome [9]

CC(C)(O)C(=O)c1ccc(OCCO)cc1
inactive: Potency [1] | outcome [2] | outcome [3] | outcome [10] | Potency [6] | outcome [7] | Potency [8] | outcome [9]

COCCOC(=O)CC#N
inactive: Potency [1] | outcome [2] | outcome [3] | outcome [10] | Potency [6] | outcome [7] | Potency [8] | outcome [9]

CCC(C)(C)C1CCC(OC)CC1 (configuration not stated)
inactive: Potency [1] | outcome [2] | outcome [3] | outcome [10] | Potency [6] | outcome [7] | Potency [8] | outcome [9]

CC(C)=CCC/C(C)=C/C(=O)O
inactive: Potency [1] | outcome [2] | outcome [3] | outcome [10] | Potency [6] | outcome [7] | Potency [8] | outcome [9]

C=C(C)[C@H]1CC=C(C)CC1
inactive: Potency [1] | outcome [2] | outcome [3] | outcome [10] | Potency [6] | outcome [7]

Reference: PubChem BioAssay (Tox21)
